Measured values as given in the supplement of paper PMC13380429.

Test system: Vero E6 infected with SARS-CoV-2
Assay: morphology score (similarity to uninfected cells); higher = more like uninfected cells
Conditions: 24 h

Row | SMILES | morphology score
1 | CCOc1ccccc1-n1c(C(C)N2CCN(C(=O)COc3ccc(Cl)cc3)CC2)nc2ccccc2c1=O (stereo not drawn) [erastin] (0.833333 µM) | -0.0506
2 | Cn1cc(-c2ccc(F)c(C(F)(F)F)c2)nc1C1CCN(c2ncnc3[nH]ncc23)CC1 (10 µM) | 0.119
3 | O=C(NC(=O)c1c(F)cccc1Cl)NC1c2ccccc2-c2ccccc21 (10 µM) | 0.143
4 | NS(=O)(=O)c1cc(C(=O)O)c(NCc2ccco2)cc1Cl [furosemide] (10 µM) | 0.0455
5 | CN(C)CCC(c1ccccc1)c1ccccn1 (stereo not drawn) [pheniramine] (10 µM) | -0.131
6 | Cc1ccc2c(N3CCN(CCc4cccc(N5CCNC5=O)c4)CC3)cccc2n1 (10 µM) | 0.325
7 | CC(C)C[C@H](CN)CC(=O)O (10 µM) | -0.0821
8 | C[C@@H](Nc1cc(F)cc(F)c1)c1cc(C(=O)N(C)C)cc2c(=O)cc(N3CCOCC3)oc12 (10 µM) | -0.225
9 | c1ccc2c(c1)Sc1ccccc1N2C[C@H]1CN2CCC1CC2 [levomequitazine] (10 µM) | 0.0894
10 | CCOc1cc([C@@H](CS(C)(=O)=O)N2C(=O)c3cccc(NC(C)=O)c3C2=O)ccc1OC [apremilast] (10 µM) | 0.345
11 | Cc1cc(CC(C)CC(C)(C)C)n(O)c(=O)c1 (stereo not drawn) [piroctone-olamine] (10 µM) | 0.406
12 | CC(C)[C@H](O)C(=O)N[C@@H](C)C(=O)N[C@@H]1C(=O)N(C)CCc2ccccc21 [semagacestat] (10 µM) | 0.0376
13 | COc1cc2c(cc1OC)-c1cc3nc4ccccc4nc3n1C(C)(C)C2 (10 µM) | 0.134
